Laboratory results taken from PubChem BioAssay (NCI).
Compounds without any hit were thinned out: in the full panel of roughly 79,000, 15% have a hit. Cut-off read from the data, not from the text of the source: active = growth inhibition above about 70%; inactive = the rest.

Assays:
[1] = NCI Yeast Anticancer Drug Screen. Data for the rad50 strain (AID 155);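 note: 0% = growth of vehicle-only cultures of the same strain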; conditions: S. cerevisiae rad50 strain growth inhibition; at 50.0 µM; active compounds read high
How it was run: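 Yeast carrying a defined DNA repair defect were exposed to test compounds, and growth was compared with vehicle-treated controls to give percent inhibition.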

[2] = NCI Yeast Anticancer Drug Screen. Data for the mec2-1 strain (AID 157); conditions: S. cerevisiae mec2-1 strain, at 50.0 µM, active compounds read high
How it was run: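 Compounds were applied to mec2-1 yeast cells. Their growth was then compared with that of vehicle-treated cultures to give growth inhibition.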

[3] = NCI Yeast Anticancer Drug Screen. Data for the sgs1 mgt1 strain (AID 161);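 note: 0% = growth of cultures given vehicle only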; conditions: S. cerevisiae sgs1 mgt1 strain, at 50.0 µM, active compounds read high
How it was run: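 Percent growth inhibition was derived by comparing compound-exposed mutant yeast with vehicle-exposed cultures. The strain carries alterations in DNA damage repair.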

[4] = NCI Yeast Anticancer Drug Screen. Data for the cln2 rad14 strain (AID 165);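 note: 0% = growth equal to vehicle treated cultures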; conditions: S. cerevisiae cln2 rad14 strain, at 50.0 µM, active compounds read high
How it was run: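 Strain: cln2 rad14 yeast, altered in cell cycle control and DNA damage repair. Read-out: growth inhibition vs vehicle.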

[5] = NCI Yeast Anticancer Drug Screen. Data for the bub3 strain (AID 167); conditions: S. cerevisiae bub3 mutant strain, at 50.0 µM, active compounds read high
How it was run: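 Compounds were applied to a genetically altered yeast strain carrying a cell-cycle control defect. Growth inhibition was scored against vehicle-treated controls.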

[6] = NCI Yeast Anticancer Drug Screen. Data for the mlh1 rad18 strain (AID 175); conditions: S. cerevisiae mlh1 rad18 strain growth inhibition; at 50.0 µM; active compounds read high
How it was run: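 A repair-deficient yeast strain is exposed to test compound, and growth is scored relative to vehicle-treated controls.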

Measured: growth inhibition

COC(C(O)C(O)C(O)C(O)CO)n1cnc2cncnc21 (configuration not stated)
inactive: [1] 4.05% | [2] 5.45% | [3] 7.8% | [4] 2.9% | [5] -4.2% | [6] 2.45%

O=P(O)(O)c1ccc2c(c1)OCCOCCOCCOCCO2
inactive: [1] -41.9% | [2] -10.9% | [3] -29.5% | [4] -21.9% | [5] -24.4% | [6] -14.8%

C[N+](C)(C)C(Cc1ccccc1)Cc1ccccc1
inactive: [1] -27% | [2] 9.95% | [3] -29.9% | [4] -47.1% | [5] -0.7% | [6] 5.65%

Cc1cc(O)c2c(c1)C(=O)c1c(-c3ccc(O)c4c3C(=O)c3c(O)c(C)cc(O)c3C4=O)ccc(O)c1C2=O
inactive: [1] -30.7% | [2] -19.8% | [3] -17.1% | [4] 9.05% | [5] -26.8% | [6] -24.4%

O=C1c2ccccc2C(=O)c2[nH]ncc21
inactive: [1] 18.4% | [2] 13.8% | [3] -3.25% | [4] -61.6% | [5] 10.1% | [6] -1.8%

CC(C)(C)c1ccc(O)c(Cl)c1
inactive: [1] -15.8% | [2] -7.65% | [3] -5.9% | [4] -7.85% | [5] -11.1% | [6] 10.2%

O=C(O)c1cc(Br)c(O)cc1O
inactive: [1] -11.4% | [2] -17.6% | [3] -3.35% | [4] 9.35% | [5] -5.25% | [6] 7%

CN(C)c1ncnc2c1cnn2-c1ccc(Cl)cc1
inactive: [1] -6.15% | [2] -6.2% | [3] -9.3% | [4] -36.6% | [5] -0.95% | [6] -8.45%

C=C(C)C(O)C(O)c1c(OC)ccc2ccc(=O)oc12 (configuration not stated)
inactive: [1] -3.65% | [2] -4.25% | [3] -50.7% | [4] 14.1% | [5] -5.55% | [6] -4.4%

C[CH2][Sn]([CH2]C)([O]C(=O)c1ccc(F)cc1)[O][Sn]([CH2]C)([CH2]C)[O]C(=O)c1ccc(F)cc1
inactive: [1] -7.3% | [2] -2.8% | [3] -16.4% | [4] 23.6% | [5] 12.6% | [6] -9.05%

CC(C)N(CC(c1ccccc1)C(C)(O)c1ccccc1)C(C)C (configuration not stated)
inactive: [1] -10.1% | [2] 15.7% | [3] -7.55% | [4] 4.2% | [5] 26.7% | [6] -21.1%

COc1ccccc1CCCO
inactive: [1] -1.8% | [2] 1.2% | [3] 1.55% | [4] 11.2% | [5] 10.1% | [6] -3.1%

CCN(CC)CCCNc1cc(OC)c(Cl)c2cccnc12
inactive: [1] 22.2% | [2] 9.1% | [3] 38% | [4] 35.9% | [5] -19.8% | [6] 28.7%

OCC1(CO)CCCO1
inactive: [1] 4.15% | [2] -21.9% | [3] -10.4% | [4] 5.1% | [5] -0.4% | [6] 2.55%

N#Cc1cc2c3ccccc3ncc2c2ccccc12
inactive: [1] 0.95% | [2] 16.4% | [3] -3% | [4] -1.1% | [5] -1.7% | [6] -6%

O=C(c1ccccc1)c1nc2c(Cl)ccc(Cl)c2cc1C(Br)Br
inactive: [1] 37.1% | [2] 20.8% | [3] 44% | [4] 45.2% | [5] 38.1% | [6] 44.1%

Cc1ccc(S(=O)(=O)NN=C2CCCCC2)cc1
inactive: [1] -3.45% | [2] -11.4% | [3] -1.3% | [4] -19.4% | [5] -14.5% | [6] -11.8%

Cc1cccn2c(C)nnc12
inactive: [1] 3.4% | [2] 25.7% | [3] -1.35% | [4] 17.6% | [5] 28.1% | [6] 12.7%

C/C(N)=N/OCc1ccccc1
inactive: [1] 8.9% | [2] 6.95% | [3] 10.7% | [4] 4.7% | [5] 10.2% | [6] 7.7%

NCCNCC(O)CO (configuration not stated)
inactive: [1] -2.4% | [2] -18.6% | [3] -21.4% | [4] -9.5% | [5] 3.9% | [6] 6.15%

COc1ccc(C(=O)CCl)c(O)c1OC
inactive: [1] -4.95% | [2] 5.95% | [3] -5.6% | [4] 14.8% | [5] 5.7% | [6] 11.8%

COc1cccc2sc(-n3c(C)nc4ccccc4c3=O)nc12
inactive: [1] 33.5% | [2] 12.5% | [3] 54.8% | [4] 17.9% | [5] 51.9% | [6] 40.5%

CC(C)(C)SC1C(O)C(CO)OC1n1ccc(Nc2ccccc2)nc1=O (configuration not stated)
inactive: [1] -17.9% | [2] 10.8% | [3] -24.6% | [4] -15.8% | [5] 1.55% | [6] 4.65%

O=C(C[n+]1cccc(Cl)c1)c1ccccc1
inactive: [1] -3.55% | [2] 7.9% | [3] 7.9% | [4] -9.7% | [5] -4.85% | [6] -0.5%

c1ccc(CNc2ncncc2-c2ccccc2)cc1
inactive: [1] 2.75% | [2] 3.85% | [3] 17.4% | [4] 9.1% | [5] 1.6% | [6] 5.15%

S=C1Cc2c(-c3ccccc3)cc(-c3ccc(Cl)cc3)nc2-c2ccccc2N1
inactive: [1] 8.75% | [2] -3.85% | [3] 5.65% | [4] 2.55% | [5] 6.75% | [6] -4.25%

CC(=O)OCC1OC(n2ncnc2CBr)C(OC(C)=O)C(OC(C)=O)C1OC(C)=O (configuration not stated)
inactive: [1] 30% | [2] -3.4% | [3] 12.4% | [4] 8.45% | [5] -4.8% | [6] 10.6%

CCNC(=O)NCN1CCOCC1
inactive: [1] 26.2% | [2] -0.5% | [3] 16.9% | [4] 9.45% | [5] 0.4% | [6] 9%

CCCCCC(Nc1nncs1)Nc1nncs1
inactive: [1] -4.2% | [2] -20.5% | [3] 14.9% | [4] 6.1% | [5] 8.4% | [6] 12.6%

CNC(=O)C1CCCN1C(=O)C(Cl)Cl (configuration not stated)
inactive: [1] -1.95% | [2] -10.6% | [3] 0.9% | [4] -21.9% | [5] -10.8% | [6] 14.2%

Cc1ncc2c(n1)NC(=O)NC2
inactive: [1] 17.1% | [2] 13.5% | [3] -16.6% | [4] 0.9% | [5] -23.1% | [6] -13.9%

CC(C)(O)C1CCC/C1=N/NC(N)=O (configuration not stated)
inactive: [1] -7.5% | [2] 5% | [3] 5.2% | [4] 3.55% | [5] -10.3% | [6] -11.3%

Cc1ccc(S(=O)(=O)N/N=C/C(O)C(O)C(O)C(O)CO)cc1 (configuration not stated)
inactive: [1] 5.9% | [2] -5.15% | [3] -14.8% | [4] -34.1% | [5] -8.45% | [6] 12.3%

COc1cc(C=O)cc(Br)c1O
inactive: [1] 13.3% | [2] -3.55% | [3] 34.1% | [4] -8.45% | [5] -19.7% | [6] 34.4%

Cc1ccccc1C(C#N)/C(=N/NC(N)=S)C(=O)Nc1c(C)cccc1C (configuration not stated)
inactive: [1] -36.5% | [2] -27.7% | [3] 2.5% | [4] -12.4% | [5] -17.2% | [6] -31.1%

CC(=O)OC1COC(N2C(=O)C(=O)c3ccccc32)C(OC(C)=O)C1OC(C)=O (configuration not stated)
inactive: [1] 13.1% | [2] 19.4% | [3] -1.5% | [4] -22.4% | [5] 9.05% | [6] 19.1%

C[N+]1(C)CCN(S(=O)(=O)c2ccccc2)c2ccccc21
inactive: [1] -10.1% | [2] -13.4% | [3] -4.35% | [4] -7.95% | [5] -19.6% | [6] -18.4%

O=C(O)C1Nc2ccccc2NC1=O (configuration not stated)
inactive: [1] 3.55% | [2] -3.15% | [3] -5.5% | [4] -47% | [5] -4.35% | [6] 3.3%

C=CCNC(=S)Nc1cccc(O)c1
inactive: [1] -8.05% | [2] -11.6% | [3] -11.6% | [4] -31.8% | [5] -10.9% | [6] -2.55%

O=c1c2cc3c(=O)n(O)c(=O)c3cc2c(=O)n1O
inactive: [1] 12.4% | [2] -18.2% | [3] -9.45% | [4] 6.75% | [5] 3.25% | [6] -90.4%

CC(C)CC1=C(N(C)C)C(=O)C=C(N(C)C)C1=O
inactive: [1] -0.35% | [2] -9.4% | [3] 10.2% | [4] -5.65% | [5] -9.85% | [6] -13.4%

O=N[C@@H]1CCC[C@H](Cl)C1
inactive: [1] 3.95% | [2] -6.65% | [3] -0.1% | [4] 17.2% | [5] 5.75% | [6] 15.6%
